# High-throughput results as filed in PubChem.
# In the library only some 3.6% were active in any assay of this set; here they are far more common.
# KKLEB tox = cytotoxicity in KKLEB CF airway cells, primary screen, cytotoxicity control for CF NF-kB inhibitor project, cell-based, uHTS, fluorescence assay plates | KKLEB CF airway cells viability, ATPlite luminescence, overnight; hits give low values; cells stimulated with P. aeruginosa culture filtrate | activity change (cytotoxicity), % at 5 µM | 360,000 tested, 0.36% active | AID 602141, 2011;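 active = corrected activity change at or below -50% at 5 µM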
# Peg3 prom inh = Peg3 promoter-driven luciferase inhibitors, primary screen, cell-based, HeLa, luciferase luminescence; HeLa PEG-Prom luciferase reporter, overnight; inhibition, % at 20 µM; 360,000 tested, 1.7% active;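 active = inhibition of at least 50% at 20 µM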
# CF NFkB block = inhibitors of PAF-induced NF-kB signaling, primary screen, cell-based, GFP fluorescence, uHTS; 360,000 tested, 0.86% active; AID 588850, 2011; KKLEB NF-kB-GFP reporter, GFP fluorescence overnight; inhibition, % at 5 µM;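 active = at least 50% inhibition at 5 µM, scaled per plate between neutral and stimulator controls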;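 also: PAF is a Pseudomonas aeruginosa culture filtrate used as stimulus; plate controls were PAF-stimulated DMSO wells for no effect and unstimulated DMSO wells for full effect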
# HSP90 inh = HSP90 inhibitors, primary screen, cell lysate, luminescence; Heat shock protein HSP 90 (rabbit reticulocyte lysate; luciferase refolding); Rabbit reticulocyte lysate, luciferase refolding luminescence, 3 h; inhibition, % at 5.6 µM; 290,000 tested, 0.91% active; AID 1789, 2009;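 active = inhibition above the screen-wide mean plus 3 SD, computed separately per campaign, cut at about 16% in these data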;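 also: 0% = DMSO wells and 100% = 60 µM geldanamycin wells; inhibitors lower the luminescence because luciferase stays unfolded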
# Mdm2-MdmX inh = inhibitors of human Mdm2-MdmX association, primary screen, cell-based, luminescence, split luciferase, SaOS-2, uHTS; SaOS-2 split-luciferase Mdm2/MdmX complementation; inhibition, % at 8 µM; Protein Mdm4 (Homo sapiens) + E3 ubiquitin-protein ligase Mdm2 (Homo sapiens), …; 330,000 tested, 3% active;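 active = inhibition of at least 50% at 8 µM in the primary screen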
# Target sequence (O15151 whole entry, looked up): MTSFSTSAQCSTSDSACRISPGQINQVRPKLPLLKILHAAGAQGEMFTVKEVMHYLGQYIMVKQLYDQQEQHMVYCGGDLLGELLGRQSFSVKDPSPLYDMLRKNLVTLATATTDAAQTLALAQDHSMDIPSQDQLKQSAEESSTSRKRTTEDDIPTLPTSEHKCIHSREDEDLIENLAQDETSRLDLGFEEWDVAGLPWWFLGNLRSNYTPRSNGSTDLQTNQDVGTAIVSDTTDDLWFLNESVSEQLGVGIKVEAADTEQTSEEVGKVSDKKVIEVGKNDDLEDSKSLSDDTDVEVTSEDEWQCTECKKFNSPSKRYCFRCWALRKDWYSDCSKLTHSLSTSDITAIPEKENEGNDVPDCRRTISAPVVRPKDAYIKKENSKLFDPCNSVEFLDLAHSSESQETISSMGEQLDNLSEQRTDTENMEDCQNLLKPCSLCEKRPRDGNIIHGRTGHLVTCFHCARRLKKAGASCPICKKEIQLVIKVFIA
# Target sequence (Q00987 whole entry, looked up): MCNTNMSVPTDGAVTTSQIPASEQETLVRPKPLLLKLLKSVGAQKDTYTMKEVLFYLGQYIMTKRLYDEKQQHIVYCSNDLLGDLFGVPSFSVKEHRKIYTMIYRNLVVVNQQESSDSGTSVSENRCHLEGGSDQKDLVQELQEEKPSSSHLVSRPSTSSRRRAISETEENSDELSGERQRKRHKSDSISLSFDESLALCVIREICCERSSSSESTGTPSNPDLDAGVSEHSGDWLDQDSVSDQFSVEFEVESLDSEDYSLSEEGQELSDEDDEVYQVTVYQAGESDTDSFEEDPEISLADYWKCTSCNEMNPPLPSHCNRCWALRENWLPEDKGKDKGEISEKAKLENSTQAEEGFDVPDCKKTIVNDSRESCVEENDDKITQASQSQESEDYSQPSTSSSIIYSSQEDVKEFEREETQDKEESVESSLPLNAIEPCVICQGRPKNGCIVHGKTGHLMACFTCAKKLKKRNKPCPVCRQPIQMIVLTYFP
# LGR2 antag = inhibitors of bursicon-induced LGR2 CRE-luciferase signal, primary screen, cell-based, HEK293, CRE-luciferase reporter, bursicon stimulation; Drosophila bursicon receptor LGR2 (rickets); bursicon-stimulated, 4 h; inhibition, % at 9.99 µM; 380,000 tested, 0.35% active; AID 720647, 2013;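 active = drop in luminescence signal, shown as inhibition above about 50% in the replicate tests, limit read from the data, passing the limit was not always enough; inconclusive = probably only some replicates passing the limit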;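 also: agonist challenge used bursicon conditioned medium at about half maximal strength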
# Mdm2-MdmX conf = Mdm2-MdmX complex disruptors, retested hits, confirmation, luminescence, single concentration; 10,000 tested, 55% active; Mdm2-MdmX binding, luminescent assay; AID 489028, 2010; inhibition, % at 8 µM; shares compounds with Mdm2-MdmX inh; in the data active = inhibition above about 40%
# Full FLuc ctr = full-length luciferase signal inhibition, confirmation, counter-screen for Mdm2/MdmX interaction inhibitor project, cell-based, single concentration, SaOS-2; shares compounds with Mdm2-MdmX inh; SaOS-2 full-length luciferase counterscreen, luminescence; inhibition, % at 8 µM; 6,200 tested, 77% active; AID 504607, 2011;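 active = mean inhibition at 8 µM reaching about 37%, which flags the compound as non-specific, limit read from the data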;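 also: p53-null SaOS-2 cells with luciferase driven by a doxycycline-inducible promoter; compound on cells about two nights before reading with doxycycline added after day one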
# An asterisk follows results filed as active; ? = inconclusive; / = no result shown.
SMILES,KKLEB tox,Peg3 prom inh,CF NFkB block,HSP90 inh,Mdm2-MdmX inh,LGR2 antag,Mdm2-MdmX conf,others
O=C(Nc1ccc(Oc2ccccc2)nc1)C1CCCCN1Cc1ccco1 (stereo not drawn),-28,-4,38,-4,65*,-20,76*,Full FLuc ctr=68*
COc1ccc(N2CCN(CCCn3c(=S)[nH]c4ccccc4c3=O)CC2)cc1,0,8,-20,0,86*,9,67*,Full FLuc ctr=47*
COc1ccccc1-n1c2nc3ccccc3nc2c2c(=O)n(-c3cc(C)cc(C)c3)cnc21,-4,8,11,4,17,-4,/,
C/C(=N\NC(=O)c1nnn(-c2nonc2N)c1CSc1ccc(C)cc1)c1ccco1,-10,11,-16,4,62*,8,0,
O=C(Nc1cccc(-c2csc(Nc3ccc(Cl)cc3)n2)c1)c1cc([N+](=O)[O-])cc(C(F)(F)F)c1,-16,21,30,/,85*,4,28,
O=C1CN(c2nc(-c3ccccc3)c3cc(Cl)ccc3n2)c2ccccc2N1,-8,4,2,-3,68*,-6,1,
Cc1cccc(N/C(N)=N/c2nc(CSc3ccc(Cl)cc3)cc(=O)[nH]2)c1,/,/,/,2,68*,5,7,
CN1CCN(CC/C=C2/c3ccccc3Sc3ccc(S(=O)(=O)N(C)C)cc32)CC1,14,-89,23,-1,67*,/,27,
C[C@@H](NC(=O)C[C@H]1C=C[C@H](NC(=O)Cc2ccccn2)[C@@H](CO)O1)c1ccccc1,/,/,/,/,/,-12,/,
COc1cc2ncnc(NCc3ccco3)c2cc1OC,2,-2,-10,-2,-14,-8,/,
COc1ccccc1/C=N/NC(=O)c1cccc(OC(F)(F)C(F)F)c1,-10,-7,28,-2,12,-24,/,
N/C(Cc1ccc([N+](=O)[O-])cc1)=N\OC(=O)c1ccccc1Br,8,1,-29,-3,60*,-17,30,
C=CCC[C@@H](Cc1ccc(F)cc1)C(=O)OC[C@H](Cc1c[nH]c2ccccc12)NC(=O)[C@H](CC=C)CC(=O)NCCO,-15,22,-3,/,54*,18,16,
Cc1ccccc1-c1cnc2c(c1)C(=O)N([C@@H](C)CO)C[C@@H](C)[C@@H](CN(C)C(=O)c1cccnc1)O2,/,/,/,/,/,9,/,
O=C(Cc1cccc2ccccc12)NC(NC(=S)Nc1ccccc1Cl)C(Cl)(Cl)Cl (stereo not drawn),-4,10,28,-2,-50,10,/,
CC(C)=CCC/C(C)=C/CNC(=O)C[C@H]1C[C@H](C(=O)N2CCOCC2)[C@@]2(CCC3CCCC3)c3[nH]c4cc(-c5ccco5)ccc4c3CCN2C1=O,-6,18,24,/,30,0,/,
CC(=O)c1ccc(N=Nc2ccc(N(C)C)cc2)cc1,-21,-26,0,5,-82,/,/,
COc1ccc(C2CC(c3ccccc3)=NN2C(=O)COC(=O)c2cccc(O)c2)cc1 (stereo not drawn),-4,11,-9,/,55*,12,-7,
Nc1nc(-c2ccccc2)cc(-c2ccccc2O)n1,23,40,-20,6,80*,/,28,
FC(F)(F)c1cc(-c2ccco2)nc(-n2cnc3ccccc32)n1,0,11,7,2,30,12,/,
CN1C(=O)c2cc(NC(=O)c3ccc(C#N)cc3)ccc2OC[C@H]2O[C@@H](CC(=O)NC3Cc4ccccc4C3)CC[C@@H]21,/,/,/,/,/,-3,/,
OCCNc1nc(Nc2ccc(Br)cc2)nc2ccccc12,/,/,/,-3,70*,48,55*,Full FLuc ctr=67*
COCc1ccc(O)c2ncccc12,5,1,-26,9,60*,/,36,Full FLuc ctr=59*
